Assay in all cases: PBM binding z-score (relative to random genomic background probes); higher = stronger binding; sequences stand for … in GC…GCGATTGACAGCGTAGAATGAAGG
For assay [1], the system named is RARb homodimer (NR concentration 270 nM). The gist of the method:
(§1)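 Ligand-free nuclear receptor dimers were applied to custom Agilent 4×180K protein-binding microarrays whose double-stranded probes carried direct-repeat seeds, single-nucleotide variants, half-site ablations and random human genomic background sequences in 34-nt variable regions. Incubation lasted 1 h. Binding z-scores were computed against the random background probes from regression-normalized fluorescence.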

Assay [2] deals with RARg:RXRa (NR concentration 270 nM, RXRa partner concentration 90 nM). A digest of the protocol: as §1
Assay [3] concerns RARg homodimer (NR concentration 270 nM). The gist of the method:
as §1

Assay [4] relates to RXRa DBDmut IVT, anti-RXR (DBD mutation: RXRa K156A/R161A, NR concentration 90 nM). The gist of the method:
as §1

Assay [5] concerns RXRa homodimer (NR concentration 180 nM). A digest of the protocol: as §1
Assay [6] deals with THRa:RXRa (NR concentration 90 nM, RXRa partner concentration 90 nM). The gist of the method: as §1
Assay [7] relates to THRa homodimer (NR concentration 90 nM). A digest of the protocol: as §1
For assay [8], the system named is VDR homodimer (NR concentration 270 nM). The gist of the method: as §1

Consider 17 sequences from the supplement of paper PMC6555819.

Turning to CGACCTAGGTCACCAGGACAGTGAAGAGGTTGGA, the PBM binding z-score in assay [1] amounted to 3.51; in assay [2], 5.3; in assay [3], 5.83; in assay [4] it was 1.6; in assay [5], 3.92; in assay [6], 3.44. In addition, the PBM binding z-score in assay [7] is 1.53; in assay [8], 0.503.
With ATATGGAGGTTAGCTGGGGTCATTCAGACTAGGC, the PBM binding z-score in assay [1] worked out at 4.32; in assay [2] it was 4.94; in assay [3], 3.85; in assay [4], 2.22; in assay [5], 6.26; in assay [6], 5.44. For the same sequence, the PBM binding z-score in assay [7] worked out at 3.66; in assay [8], 5.52.
For CGAACTAGGTCATCAGGACAGTGAAGAGGTTGGA, the PBM binding z-score in assay [1] was 3.22; in assay [2] it was 4.14; in assay [3], 4.73; in assay [4], 1.67; in assay [5] it was 2.99; in assay [6] it was 3.38. Moreover, the figures for the PBM binding z-score in assay [7] and in assay [8] were 1.97 and 0.876, respectively.
Regarding CGAACTATGTCAAGGACAGTGAATCTCCGCACGC, the PBM binding z-score stood at 0.507 in assay [1]; 0.587 in assay [2]; 0.808 in assay [3]; 0.328 in assay [4]; 0.197 in assay [5]; 1.76 in assay [6]. Also, the PBM binding z-score in assay [7] is 1.21; in assay [8], -0.0899.
As for ACTAGTAGGCCAAGGGTCACTCAAGATTAGTCCG, the PBM binding z-score was found to be 3.88 in assay [1]; 4.22 in assay [2]; 4.21 in assay [3]; 0.602 in assay [4]; 4.54 in assay [5]; 2.6 in assay [6]. Moreover, the PBM binding z-score in assay [7] was found to be 0.197; in assay [8], 1.36.
Take AATACAGGGTCACTAGGCCAGAGTGGGTACGAAT: the PBM binding z-score is 3.17 in assay [1]; 5.09 in assay [2]; 4.79 in assay [3]; 2.59 in assay [4]; 5.4 in assay [5]; 3.29 in assay [6]. For the same sequence, the PBM binding z-score in assay [7] came out at 1.4; in assay [8], 3.06.
As for ATATGTAGGTTAGGGTCATTGAGAAAGTAGGGAA, the PBM binding z-score stood at 3.51 in assay [1]; 4.09 in assay [2]; 3.1 in assay [3]; 2.32 in assay [4]; 5.3 in assay [5]; 4.13 in assay [6]. Also, the PBM binding z-score amounted to 3.44 in assay [7] and 3.55 in assay [8].
Take CCGACTGGGGCAAAGGTTACCACACTCAGTACGA: the PBM binding z-score in assay [1] was 2.37; in assay [2] it was 3.51; in assay [3], 1.67; in assay [4], -0.032; in assay [5], 3.69; in assay [6], 1.87. The PBM binding z-score in assay [7] was 0.0247; in assay [8], 0.177.
As to AATACAGGGTCATTAGGCCAGAGTAGGTACGAAT, the PBM binding z-score stood at 2.95 in assay [1]; 4.94 in assay [2]; 4.39 in assay [3]; 3.84 in assay [4]; 5.53 in assay [5]; 3.28 in assay [6]. The PBM binding z-score came out at 1.07 in assay [7] and 3.17 in assay [8].
Take CGTGCAAGGTCAGAGAGGTCAGTGAATGCCGAGT: the PBM binding z-score is 5.37 in assay [1]; 6.33 in assay [2]; 7.25 in assay [3]; 3.07 in assay [4]; 5.82 in assay [5]; 4.31 in assay [6]. In addition, the values for the PBM binding z-score in assay [7] and in assay [8] were 2.54 and 5.99, respectively.
Take CGAACTAGGTCAGAGGACAGTGAAAGGCGACGTA: the PBM binding z-score amounted to 2.41 in assay [1]; 2.82 in assay [2]; 3.91 in assay [3]; 0.547 in assay [4]; 1.54 in assay [5]; 1.76 in assay [6]. Further, the PBM binding z-score was 0.433 in assay [7] and -7.91e-05 in assay [8].
In the case of TAGAGTAGGTTACGGGGGCATTCAGGGATGAAGA, the PBM binding z-score in assay [1] amounted to 2.5; in assay [2] it was 3.43; in assay [3], 2.77; in assay [4], 2.08; in assay [5], 3.21; in assay [6] it was 3.99. In addition, the PBM binding z-score in assay [7] is 1.75; in assay [8] it was 3.81.
As to CGAACTAGTTCAAGGACAGTGAATCTCCGCACGC, the PBM binding z-score was found to be 0.95 in assay [1]; 0.588 in assay [2]; 0.91 in assay [3]; 1.78 in assay [4]; 0.544 in assay [5]; 2.01 in assay [6]. Also, the PBM binding z-score turned out to be 1.47 in assay [7] and 0.883 in assay [8].
Regarding CCGGGTAGGTTACGAGGGGGCATTCAGTGCGAAT, the PBM binding z-score came to 2.2 in assay [1]; 3.26 in assay [2]; 2.22 in assay [3]; 0.966 in assay [4]; 2.35 in assay [5]; 3.94 in assay [6]. The PBM binding z-score came to 0.875 in assay [7] and 2.55 in assay [8].
For the sequence TAGCCTAGGTCATTCAGGGGCCAGAATAGAAAGC, the PBM binding z-score in assay [1] was 3.56; in assay [2], 5.97; in assay [3] it was 4.58; in assay [4], 2.09; in assay [5], 3.18; in assay [6] it was 3.54. Moreover, the PBM binding z-score was 0.459 in assay [7] and 1.19 in assay [8].
Take CCGAGTAGGTTACGAGGGGGCATCCAGTGCGAAT: the PBM binding z-score in assay [1] came to 2.11; in assay [2], 2.95; in assay [3] it was 2.31; in assay [4] it was 0.736; in assay [5], 2.02; in assay [6] it was 3.7. For the same sequence, the values for the PBM binding z-score in assay [7] and in assay [8] were 0.756 and 2.87, respectively.
With ATATGTAGGTAACATCCGGGTCATTCAGGCTATG, the PBM binding z-score in assay [1] amounted to 2.68; in assay [2], 2.39; in assay [3], 1.58; in assay [4], 0.786; in assay [5], 2.49; in assay [6], 3.62. The PBM binding z-score in assay [7] came out at 2.74; in assay [8], 2.52.
